About 83,000 compounds went through this panel and 20% of them were active in at least one assay; those are over-represented in the sample as a whole.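 Single-dose data. Exposure time 48 hours. Values below 10 considered active.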 Values without a mark were called inactive. Activity calls are given as the source filed them.

Drawing on PubChem BioAssay (NCI), this text covers growth for 14 compounds.

Holding throughout (assay): NCI-60 one-dose screen, 48 h (100 = growth as untreated, 0 = no growth, -100 = all killed)
Details in all cases: 10 µM unless noted

Assay [1] has as its system SK-MEL-2 melanoma.
The test system of assay [2] is EKVX NSCLC.
Assay [3] concerns SN12C renal.
Assay [4] has as its system UO-31 renal.
The subject of assay [5] is TK-10 renal.
The subject of assay [6] is ACHN renal.
The subject of assay [7] is CAKI-1 renal.
Assay [8] concerns A498 renal.
For assay [9], the system named is CCRF-CEM leukemia.
Assay [10] relates to MOLT-4 leukemia.

For the compound `CC(=O)Oc1ccc(Nc2c3ccccc3nc3ccccc23)cc1`, the growth in assay [1] was -30.7% (active); in assay [2] it was 24%; in assay [3] it was 5.67% (active); in assay [4], -16.4% (active); in [5] it was 3.64% (active); in assay [6] it was -31.7% (active). Also, the growth in [7] is -32% (active); in assay [8] it was -37.2% (active); in assay [9], -8.66% (active); in [10], 1.46% (active).

Regarding `COc1cc(C#N)cc(OC)c1OCCN(CCOc1c(OC)cc(C#N)cc1OC)S(=O)(=O)c1ccc(C)cc1`, the growth is 75% in [1]; 108% in assay [2]; 111% in assay [3]; 45.5% in assay [4]; 140% in assay [5]; 97.5% in [6]. In addition, the growth was 109% in assay [7], 107% in [8], 103% in [9] and 97.6% in assay [10].

As for `COc1cc(/C=C2\CN(C(=O)CCN3CCC(=NO)CC3)C/C(=C\c3cc(OC)c(OC)c(OC)c3)C2=O)cc(OC)c1OC`, the growth in assay [1] was -26.9% (active); in [2], -36.1% (active); in [3], -9.11% (active); in assay [4], -96.2% (active); in assay [5] it was -69.2% (active); in [6], -44.2% (active). Also, the growth is -77.2% (active) in assay [7], -87.2% (active) in assay [8], -37.3% (active) in assay [9] and 2.41% (active) in assay [10].

As to `CSc1ncnc2c1ncn2C1CCCO1` (stereo not given), the growth in assay [1] was 99.3%; in assay [2], 95.6%; in assay [3], 99.1%; in assay [4], 92.1%; in assay [5], 106%; in assay [6], 99%. For the same compound, the growth was 79.1% in assay [7], 146% in [8], 109% in [9] and 106% in assay [10].

Turning to `O=C1c2cc3c(cc2-c2c1c1cc(F)c(F)cc1c(=O)n2C[C@H](O)CO)OCO3`, the growth in assay [1] was -26% (active); in [2], 14.7%; in assay [3] it was -12.6% (active); in assay [4] it was -56.8% (active); in [5], -27.6% (active); in [6] it was -61.5% (active). The growth in assay [7] was -4.95% (active); in [8], -79.4% (active); in assay [9], -10.9% (active); in assay [10], -26% (active).

On to `O=C1NC(=O)C(CC(=O)n2c(-c3ccccc3)nc3ccccc32)C(=O)N1`, for which the growth was 101% in assay [1]; 93.6% in assay [2]; 99.5% in [3]; 79.6% in assay [4]; 116% in assay [5]; 101% in assay [6]. Moreover, the growth in assay [7] is 90.5%; in [8] it was 63.6%; in assay [9] it was 104%; in [10], 108%.

As for `C=C1C(=O)O[C@H]2[C@H]1CC/C(Cn1cc(Cn3ccc4ccccc43)nn1)=C\CC[C@@]1(C)O[C@@H]21`, the growth in assay [1] is 61.5%; in assay [2], 58.6%; in assay [3] it was 39.8%; in assay [4], -77.2% (active); in assay [5], 16.8%; in [6], -52.9% (active). Moreover, the growth was 18.3% in [7], 74.3% in [8], -18.6% (active) in [9] and -8.31% (active) in [10].

`COc1ccc(/C(=C/c2ccc3ccccc3c2)c2nn[nH]n2)cc1OC`: the growth in [1] was 40.3%; in assay [2], 43.9%; in [3], 37.2%; in assay [4], 41.4%; in assay [5] it was 54.5%; in assay [6], 54.4%. In addition, the growth in assay [7] is 23.3%; in [8] it was 14.5%; in assay [9], 19.7%; in assay [10] it was 37.8%.

Turning to `N=c1c2ccccc2nc2n1CCCCC2`, the growth in assay [1] is 114%; in [2], 103%; in assay [3] it was 104%; in assay [4] it was 89.7%; in assay [5] it was 123%; in [6] it was 105%. For the same compound, the growth was 95.1% in assay [7], 121% in assay [8], 92.9% in assay [9] and 117% in assay [10].

Regarding `CC1=NNC(=O)C1C` (stereo not given), the growth in [1] is 99.8%; in assay [2], 102%; in assay [3], 96.1%; in [4] it was 88.2%; in assay [5], 377%; in assay [6] it was 103%. The growth in assay [7] was 81.5%; in assay [8], 88.6%; in [9], 97.1%; in assay [10], 145%.

On to `O=C1C(=O)N(CCCCn2cc(CO)nn2)c2ccccc21`, for which the growth was 98.8% in assay [1]; 92.4% in [2]; 104% in assay [3]; 87.7% in assay [4]; 102% in [5]; 101% in [6]. The growth in assay [7] is 87.8%; in assay [8], 99.4%; in assay [9], 104%; in [10], 95.7%.

In the case of `Nc1cc2ccncc2c2ccccc12`, the growth in assay [1] was 45.5%; in assay [2] it was 60.4%; in assay [3], 52.7%; in [4] it was 51.6%; in assay [5], 80.6%; in assay [6], 36.4%. Moreover, the growth in assay [7] is 58.2%; in [8], 67.5%; in [9], 66.9%; in assay [10], 50.2%.

Turning to `COc1ccc(-c2cc(C(=O)N=Nc3c(O)[nH]c4ccccc34)no2)cc1`, the growth in assay [1] is 97.9%; in [2], 97.4%; in assay [3], 94.9%; in assay [4], 81.5%; in assay [5], 118%; in assay [6] it was 107%. Further, the growth is 86% in assay [7], 84.6% in [8], 101% in assay [9] and 106% in assay [10].

In the case of `CSc1ccc(N=C=C(c2ccccc2)c2ccccc2)cc1`, the growth was 93.5% in assay [1]; 96.6% in assay [2]; 81.7% in assay [3]; 83.5% in [4]; 99.6% in assay [5]; 92.9% in [6]. The growth in assay [7] was 96.9%; in assay [8], 81.8%; in [9] it was 1.03% (active); in [10], 34.7%.
